The list is not random: actives were taken first. Their share in the collection is about 11%.
FLuc inh – Photinus pyralis luciferase inhibition; P08659; purified P. pyralis luciferase, luminescence, biochemical; Potency, µM (top dose mostly 115 µM), most hits filed as inhibitors; actives 2.5% (n = 76,000); note: nearly all actives have a fitted effect of over 65% in size
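Luminescence read by CCD imager after adding enzyme (10nM final) to wells holding compound, titrated in qHTS. Substrates 10uM each D-luciferin and ATP; buffer 50mM Tris acetate pH 7.5, 10mM Mg acetate, Tween-20, BSA.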
HEK293 tox – HEK 293 cell cytotoxicity. actives 6.6% (n = 94,000). HEK 293 viability, ATP luminescence (CellTiter-Glo), 48-72 h. Potency, µM (titrated, usually from 115 µM), for inactives: top-dose activity change, negative = cytotoxicity, hits mostly inhibitors; note: nearly all actives have a fitted effect of over 60% in size
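HEK 293 cells at 250 cells/well were exposed to compounds by pintool transfer for 48 or 72 hr at 37 degree Celsius, 5% CO2. Viability was read as ATP-coupled luminescence with CellTiter-Glo after 10 min at room temperature.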
3T3 cytotox – NIH 3T3 cell cytotoxicity | Potency, µM (highest dose often 96.7 µM), inactives show at the highest dose activity change, negative = cytotoxicity, most hits filed as inhibitors | AID 1345082 | NIH 3T3 viability, CellTiter-Glo ATP luminescence, 48-72 h | actives 4.3% (n = 94,000); note: nearly all actives have a fitted effect of over 55% in size
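Luminescent ATP readout (CellTiter-Glo, 10 min RT) after 48 or 72 hr compound exposure of NIH 3T3 cells seeded at 400 cells/well in 1536-well format; quantitative HTS.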
hNpr1 antagonist – blocks ANP-stimulated signaling of human Npr1 receptor. P16066. HEK293 hNpr1 GloSensor cGMP, ANP-stimulated luminescence. Potency, µM (highest dose often 46.3 µM), for the others: top-dose activity change, negative = inhibition, actives largely listed as inhibitors. actives 1.6% (n = 76,000); calls by dose curve; note: nearly all actives have a fitted effect of over 60% in size
Target sequence (P16066 whole entry, looked up): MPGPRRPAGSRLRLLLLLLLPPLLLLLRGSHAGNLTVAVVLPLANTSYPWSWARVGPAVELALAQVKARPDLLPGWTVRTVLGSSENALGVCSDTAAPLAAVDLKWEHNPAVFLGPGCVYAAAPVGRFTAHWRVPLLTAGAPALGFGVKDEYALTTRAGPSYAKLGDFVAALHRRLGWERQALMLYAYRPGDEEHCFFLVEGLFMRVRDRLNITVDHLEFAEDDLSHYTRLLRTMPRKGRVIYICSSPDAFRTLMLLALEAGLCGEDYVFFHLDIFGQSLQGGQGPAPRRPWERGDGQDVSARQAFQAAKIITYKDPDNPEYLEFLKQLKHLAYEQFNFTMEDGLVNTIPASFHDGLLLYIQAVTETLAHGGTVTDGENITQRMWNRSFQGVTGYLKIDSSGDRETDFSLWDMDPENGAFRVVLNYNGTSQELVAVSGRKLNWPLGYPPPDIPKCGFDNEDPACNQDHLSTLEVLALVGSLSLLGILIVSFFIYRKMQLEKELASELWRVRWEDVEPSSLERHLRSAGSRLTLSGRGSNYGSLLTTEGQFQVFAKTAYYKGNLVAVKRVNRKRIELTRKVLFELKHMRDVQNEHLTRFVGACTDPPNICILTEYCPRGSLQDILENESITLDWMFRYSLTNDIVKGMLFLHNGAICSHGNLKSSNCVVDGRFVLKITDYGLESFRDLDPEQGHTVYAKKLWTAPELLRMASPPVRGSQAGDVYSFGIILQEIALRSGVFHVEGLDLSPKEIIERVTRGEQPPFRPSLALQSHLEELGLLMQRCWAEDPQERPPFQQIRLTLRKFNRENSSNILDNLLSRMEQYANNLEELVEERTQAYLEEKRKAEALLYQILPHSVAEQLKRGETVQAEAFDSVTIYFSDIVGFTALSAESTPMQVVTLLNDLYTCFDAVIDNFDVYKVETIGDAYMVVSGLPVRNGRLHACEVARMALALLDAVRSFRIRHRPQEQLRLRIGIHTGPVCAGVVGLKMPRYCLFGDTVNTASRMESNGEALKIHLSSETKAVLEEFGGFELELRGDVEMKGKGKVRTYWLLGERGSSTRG
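Compound pre-incubated 30 min at room temperature on GloSensor-loaded HEK293 cells stably carrying hNpr1 and the pGS-40F cGMP biosensor. Stimulation uses hNppA at 0.1 nM final; luminescence is taken at baseline and 20 min post-agonist.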
* marks the source's active call; other numbers are inactive results; ! = a repeat was not active; [ ] = dose if it differs, or a comment. Unless noted, calls come from the whole dose curve; as a rule, active = well fitted curve in the direction sought with a large enough effect; inconclusive = small, poorly fitted or top-dose-only effect, or another doubt; inactive = no such curve, though single readings can be large; an effect the other way counts as inactive or inconclusive. % is set by controls: 0 for no effect and ±100 for the full control effect; potency is the fitted concentration of half-maximal effect.

Results for CCC1=C(C(=O)OC)C(c2cccc(F)c2)N2C(CC(=O)NCc3ccco3)=CSC2=N1 (centres undefined) ?
FLuc inh: inactive; HEK293 tox: inconclusive; 3T3 cytotox: -22%; hNpr1 antagonist: -24%

How did O=C1CC2(CCN(C(=O)C3CCCN(C(=O)c4ccc(Cl)nc4)C3)CC2)Oc2ccccc2N1 (centres undefined) do in these assays?
HEK293 tox: -11%; 3T3 cytotox: -5%

How did COc1ccc(C(=O)NCCNC(=O)c2ccc(-c3cccc(OC)c3)cc2)cc1 do in these assays?
HEK293 tox: -3%; 3T3 cytotox: -23%

How did CC(=O)N1CCC2(CC1)CC(c1cccc(C(F)(F)F)c1)=NO2 do in these assays?
HEK293 tox: -6%[172 µM]; 3T3 cytotox: -10%[138 µM]

Results for COc1cccc(CNC(=O)c2ccc3nc(-c4cccnc4)oc3c2)c1 ?
HEK293 tox: -13%; 3T3 cytotox: inconclusive

How did O=C(NC(c1ccccc1)c1ccccc1)c1cnc2c(c1)N(Cc1ccccc1)CCC2 do in these assays?
FLuc inh: inactive; HEK293 tox: inconclusive; 3T3 cytotox: inconclusive; hNpr1 antagonist: 3%[70.6 µM]

How did CCCn1cc(-c2ccnc(NC3CCN(Cc4cccnc4)CC3)n2)c(C)n1 do in these assays?
FLuc inh: inactive; HEK293 tox: 28µM*; 3T3 cytotox: inconclusive; hNpr1 antagonist: inconclusive

What do the screens show for `CC(C)CNC(=O)c1nc2sccn2c1-c1cccnc1`?
HEK293 tox: -1%[172 µM]; 3T3 cytotox: -20%[138 µM]

How did O=C1CO[C@H]2CCN(Cc3ccccc3Cl)CC[C@@H]2N1c1ccccc1 do in these assays?
FLuc inh: inactive; HEK293 tox: 79µM*; 3T3 cytotox: inconclusive; hNpr1 antagonist: -26%[70.6 µM]

How did COc1ccccc1CNC[C@@H]1C=C(C)[C@H](Cc2nc3c(C)cccc3[nH]2)C[C@H]1C(C)C do in these assays?
FLuc inh: inactive; HEK293 tox: inconclusive; 3T3 cytotox: 25µM*; hNpr1 antagonist: inconclusive

Results for O=C(NC1CCCC1)N1CC(Oc2ccccc2-c2nc(-c3ccccc3)no2)C1 ?
FLuc inh: inactive; HEK293 tox: inconclusive; 3T3 cytotox: 32µM*; hNpr1 antagonist: -18%

Results for Cc1noc(C)c1-c1cnc2[nH]cc(CC(=O)NCc3cccnc3)c2c1 ?
FLuc inh: inactive; HEK293 tox: inconclusive; 3T3 cytotox: 32µM*; hNpr1 antagonist: 0%[70.6 µM]

What do the screens show for `CCOc1c(CN(C)C(=O)C(c2ccc(F)cc2)N(C)C)cccc1OC` (centres undefined)?
FLuc inh: inactive; HEK293 tox: -31%; 3T3 cytotox: -28%; hNpr1 antagonist: -12%

Results for CC#CCn1cc2c3c(cccc31)[C@H](CC(C)C)N[C@H](C(=O)N1CCOCC1)C2 ?
FLuc inh: inactive; HEK293 tox: inconclusive; 3T3 cytotox: inconclusive; hNpr1 antagonist: 7%[70.6 µM]

How did COC1CCN(c2ccc3nnc(-c4ccccn4)n3n2)CC1 do in these assays?
FLuc inh: inactive; HEK293 tox: -10%[172 µM]; 3T3 cytotox: 50µM*; hNpr1 antagonist: 6%[70.6 µM]

What do the screens show for `NC(=O)Cc1c[nH]c2ncc(-c3ccc(F)cc3)cc12`?
FLuc inh: inconclusive; HEK293 tox: -7%[230 µM]; 3T3 cytotox: inconclusive; hNpr1 antagonist: 1%[70.6 µM]

How did COC(=O)NC1CCN(Cc2ccc(-c3ccsc3)cc2)C1 (centres undefined) do in these assays?
HEK293 tox: 100µM*; 3T3 cytotox: inconclusive

What do the screens show for `O=C(NCCCc1ccccc1)C1CCN(c2nc3ncccc3o2)CC1`?
HEK293 tox: -19%; 3T3 cytotox: -29%

How did c1ccc(CC2=NOC3(CCN(Cc4c[nH]c5ccccc45)CC3)C2)cc1 do in these assays?
HEK293 tox: 50µM*; 3T3 cytotox: 32µM*

What do the screens show for `CCOC(=O)c1ccc(NC(=O)N2Cc3[nH]cnc3C[C@H]2c2nc(-c3ccc4c(c3)OCO4)no2)cc1`?
FLuc inh: 40µM*; HEK293 tox: inconclusive; 3T3 cytotox: 28µM*; hNpr1 antagonist: -3%

How did CCC(=O)N1CCN(c2nc3c(s2)CC(C(=O)Nc2ccc(C(C)C)cc2)CC3)CC1 (centres undefined) do in these assays?
FLuc inh: inactive; HEK293 tox: 35µM*; 3T3 cytotox: inconclusive; hNpr1 antagonist: inconclusive

Results for O=C(O)c1cnc(N2CCCCC2)nc1-c1ccccc1 ?
FLuc inh: inactive; HEK293 tox: 1%; 3T3 cytotox: inconclusive; hNpr1 antagonist: 8%

How did CC(C)c1ccc(-n2cc(CN3CCN(C(=O)N(C)C)CC3)cn2)cc1 do in these assays?
FLuc inh: 28µM*; HEK293 tox: inconclusive; 3T3 cytotox: -26%; hNpr1 antagonist: -30%

What do the screens show for `Cc1ccsc1C(=O)N1CCCn2cc(-c3cccc(C#N)c3)nc21`?
FLuc inh: 32µM*; HEK293 tox: inconclusive; 3T3 cytotox: -14%; hNpr1 antagonist: -15%

Results for FC(F)(F)c1ccc(CN2CC[C@H](c3nc4ccc(C(F)(F)F)cc4[nH]3)C2)cc1 ?
FLuc inh: inconclusive; HEK293 tox: 35µM*; 3T3 cytotox: 32µM*; hNpr1 antagonist: inconclusive

Results for CCC(=O)N1CCc2c(C(=O)Nc3ccc(N4CCOCC4)cc3)cccc21 ?
FLuc inh: inactive; HEK293 tox: -10%; 3T3 cytotox: -12%; hNpr1 antagonist: -7%

How did O=C1CCN(C(=O)C2CC=CC2)CCCC(c2nc(-c3cccnc3)no2)CCN1 (centres undefined) do in these assays?
FLuc inh: inactive; HEK293 tox: -7%; 3T3 cytotox: -16%; hNpr1 antagonist: 4%

What do the screens show for `c1ccc(-n2cc(CN3CCCC(OCc4cccnc4)C3)nn2)cc1` (centres undefined)?
FLuc inh: inactive; HEK293 tox: -12%; 3T3 cytotox: -10%; hNpr1 antagonist: -3%

Results for CN(C)c1cccc(C(=O)Nc2ncc(-c3cnn(C)c3)c3c2OCC3)c1 ?
FLuc inh: inconclusive; HEK293 tox: -27%[172 µM]; 3T3 cytotox: inconclusive; hNpr1 antagonist: 6%[70.6 µM]

How did CCC(C)NC(=O)c1cc(-c2cccc(OC)c2)nc2c1cnn2C (centres undefined) do in these assays?
HEK293 tox: 100µM*!; 3T3 cytotox: inconclusive

Results for COc1ccc(-c2cc3c(=O)n(CCNC(=O)c4ccsc4)ccn3n2)cc1 ?
FLuc inh: 4.5µM*; HEK293 tox: inconclusive; 3T3 cytotox: -20%; hNpr1 antagonist: -24%

What do the screens show for `CCOC(=O)[C@H]1[C@@H](O)C(=O)N(Cc2ccccc2)C12CCN(C(=O)CC1CCCC1)CC2`?
HEK293 tox: -2%; 3T3 cytotox: inconclusive

What do the screens show for `CC(C)N1CC(C(=O)NCc2ccc(C(F)(F)F)cc2)NC1=O` (centres undefined)?
HEK293 tox: -29%[172 µM]; 3T3 cytotox: -20%[138 µM]

How did O=c1[nH]c(C2CCCN(Cc3ccc(Cl)cc3)C2)nc2ccc(F)cc12 (centres undefined) do in these assays?
FLuc inh: inactive; HEK293 tox: inconclusive; 3T3 cytotox: -25%; hNpr1 antagonist: inconclusive

How did CN1CC(=O)N(c2ccc(Cl)cc2)Cc2c(NCc3ccc(F)cc3)ncnc21 do in these assays?
FLuc inh: inactive; HEK293 tox: inconclusive; 3T3 cytotox: inconclusive; hNpr1 antagonist: 3%
